Assay results as given in PubChem BioAssay (NCI).
The panel holds about 83,000 compounds, 20% with a hit somewhere; the sample as a whole holds those more often.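 Cell lines were cultured in 96-well plates, exposed to a single compound concentration, and assessed for percent growth 48 hours later.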 The source made the active and inactive calls. The calls were made as follows: active = growth percent below 10; inactive = the rest.

How the values were obtained:
Assay in all cases: NCI-60 one-dose screen, 48 h (100 = growth as untreated, 0 = no growth, -100 = all killed)
Conditions in all cases: 10 µM unless noted
[1] = tested on: NCI-H23 lung
[2] = tested on: NCI-H226 lung
[3] = tested on: NCI-H322M lung
[4] = tested on: HOP-62 NSCLC
[5] = tested on: NCI-H460 lung
[6] = tested on: HOP-92 NSCLC
[7] = tested on: NCI-H522 lung
[8] = tested on: A549/ATCC NSCLC
[9] = tested on: 786-0 renal
[10] = tested on: COLO 205 colon
[11] = tested on: DU-145 prostate
[12] = tested on: K-562 leukemia
[13] = tested on: MALME-3M melanoma
[14] = tested on: MDA-MB-231 breast
[15] = tested on: RXF 393 renal
[16] = tested on: SF-268 CNS
[17] = tested on: SF-295 CNS
[18] = tested on: SF-539 CNS
[19] = tested on: UACC-257 melanoma
[20] = tested on: M14 melanoma

Measured: growth

COc1ccc(C/C(C)=C(/c2ccc(OCCN3CCCCCC3)cc2)c2ccc(OC(=O)NCc3ccccc3)cc2)cc1
inactive: [1] 86.4% | [2] 101% | [3] 93.2% | [4] 91.1% | [5] 70.7% | [6] 56% | [7] 75.2% | [8] 77% | [9] 83.5% | [10] 85.7% | [11] 95.6% | [12] 28% | [13] 95.2% | [14] 83.9% | [15] 84% | [16] 88.4% | [17] 98.2% | [18] 96.7% | [19] 94.7% | [20] 95.6%

CCOc1ccc(/C=N\N=C\c2ccc(OCC)cc2)cc1
inactive: [1] 79.5% | [2] 89.1% | [3] 99.1% | [4] 93% | [5] 51.7% | [6] 84.4% | [7] 51.9% | [8] 94.2% | [9] 105% | [10] 96.6% | [11] 17% | [12] 86.7% | [13] 115% | [14] 83.6% | [15] 84.9% | [16] 94% | [17] 95.9% | [18] 96.4% | [19] 99% | [20] 85.3%

COc1ccc(Nc2ncc(C(N)=O)c(NCCCNC(=O)C3CCC3)n2)cc1
active: [10] 3.6%
inactive: [1] 76.9% | [2] 62.7% | [3] 79% | [4] 35.9% | [5] 68.6% | [6] 60.6% | [7] 77.1% | [8] 83.1% | [9] 74.1% | [11] 77.3% | [12] 39.5% | [13] 95.2% | [14] 26.5% | [15] 17% | [16] 80.9% | [17] 75.7% | [18] 14.3% | [19] 112% | [20] 67.7%

CCCCCCCCn1ccc2cc(NC(=O)Cn3cc(CN4CCCCCC4)nn3)ccc21
inactive: [1] 52.3% | [2] 38.6% | [3] 26.7% | [4] 55.7% | [6] 24% | [7] 52.4% | [8] 50.6% | [11] 30.7% | [15] 29.2% | [16] 15.5%
active: [5] -58.7% | [9] -71.9% | [10] -70.1% | [12] -62.2% | [13] -88.6% | [14] -26% | [17] -71.3% | [18] -73.9% | [19] -49.2% | [20] -68.3%

CCCCCCC(=O)Nc1ncc(Cc2ccc(C)cc2)s1
inactive: [1] 59.3% | [2] 64.1% | [3] 58.4% | [4] 40.3% | [5] 23.4% | [6] 60.4% | [7] 22.2% | [8] 47.5% | [9] 46% | [10] 16.5% | [11] 42.2% | [12] 24.2% | [13] 58.6% | [14] 59.9% | [16] 58.1% | [17] 34.6% | [18] 20.6% | [19] 55.2% | [20] 31.6%
active: [15] -7.29%

c1ccc(CNc2ccc3nc(CCC4CCCCC4)[nH]c3c2)cc1
inactive: [1] 68.2% | [2] 71.4% | [3] 86.7% | [4] 80.1% | [5] 78.1% | [6] 44.7% | [7] 58.3% | [8] 72.5% | [9] 62.2% | [11] 80.1% | [12] 14.6% | [13] 58.3% | [14] 77.7% | [15] 66.5% | [16] 79.8% | [17] 81% | [18] 82.1% | [19] 74.2% | [20] 76.2%
active: [10] 1.16%

Cc1ccc2[nH]c(=O)c3c(c2c1)OC(N)=C(C#N)C31C(=O)c2cccc3cccc1c23 (stereo not given)
inactive: [1] 103% | [2] 91.1% | [3] 100% | [4] 98.2% | [5] 101% | [6] 104% | [7] 89.3% | [8] 103% | [9] 100% | [10] 103% | [11] 101% | [12] 87.8% | [13] 99.2% | [14] 87.4% | [15] 97% | [16] 94.6% | [17] 104% | [18] 95.9% | [19] 108% | [20] 98.2%

COc1ccc(/C=C/C(=O)c2cc3c(N)c(C(=O)Nc4ccc(OC)cc4)sc3nc2C)cc1
inactive: [1] 32.7% | [2] 49.4% | [3] 36.4% | [4] 49.2% | [6] 97.7% | [8] 13.5% | [9] 27.7% | [11] 17.5% | [12] 17.9% | [13] 49.1% | [14] 24.7% | [16] 39.5% | [17] 11.6% | [19] 55.3% | [20] 10.2%
active: [5] -6.51% | [7] -29.6% | [10] -47.7% | [15] -14.4% | [18] -25.5%

O=C(/C=C/C12c3ccccc3C(c3ccccc31)C1C(=O)NC(=O)C12)c1ccccn1 (stereo not given)
inactive: [2] 48.5% | [11] 15.3% | [13] 19.1% | [14] 16.4% | [16] 24.1% | [17] 16% | [19] 33.8%
active: [1] -8.66% | [3] -4.26% | [4] -22.7% | [5] -18.5% | [6] -12.4% | [7] 7.45% | [8] 6.07% | [9] 1.59% | [10] -50.5% | [12] 8.81% | [15] -46.3% | [18] -7.59% | [20] -15.4%

O=C(CN1C(=O)/C(=C/c2ccco2)SC1=S)NCCc1c[nH]c2ccc(F)cc12
inactive: [1] 94.7% | [2] 92.4% | [3] 102% | [4] 117% | [5] 103% | [6] 102% | [7] 82.5% | [8] 102% | [9] 104% | [10] 115% | [11] 108% | [12] 101% | [13] 108% | [14] 102% | [15] 110% | [16] 93.6% | [17] 99.4% | [18] 95.2% | [19] 113% | [20] 106%

CCCCn1sc(=O)n(Cc2ccc(CNC(=O)OCc3ccc4c(Br)cc(Br)c(O)c4n3)cc2)c1=O
active: [5] 4.44% | [7] -7.12% | [11] 6.37% | [18] -14%
inactive: [1] 36.1% | [2] 31.6% | [3] 46% | [4] 27.1% | [6] 37.8% | [8] 18.9% | [9] 92.2% | [10] 114% | [12] 12.8% | [13] 61.1% | [14] 38.6% | [15] 15.9% | [16] 33.9% | [17] 13.7% | [19] 48.4% | [20] 10.4%

Cc1ccc(N=Nc2c(N)nn(-c3ccccc3)c2N)cc1
inactive: [2] 76% | [3] 32.7% | [4] 64% | [6] 86.2% | [8] 29.3% | [9] 63.7% | [10] 16.9% | [11] 27.8% | [13] 39.3% | [14] 54.4% | [16] 54.5% | [17] 13.8% | [18] 11.4% | [19] 63.4%
active: [1] 6.74% | [5] 9.76% | [7] -11% | [12] 7.43% | [15] -0.509% | [20] -2.8%

COC(=O)c1ccc2c(c1)c1c(C)c3ccncc3c(C)c1n2C
inactive: [1] 24.1% | [2] 25% | [3] 33.6% | [4] 24% | [6] 18.7% | [9] 28.5% | [11] 22.7% | [14] 25.1% | [15] 17.5% | [16] 26.3% | [17] 24.1% | [18] 31.9% | [20] 30.8%
active: [5] 8.82% | [7] 6.4% | [8] 7.22% | [10] 2.15% | [12] 8.47% | [13] 5.36% | [19] 1.45%

c1ccc(CCc2ccccc2-c2cc(-c3ccccc3)on2)cc1
inactive: [1] 75.1% | [2] 96.5% | [3] 87% | [4] 96.5% | [5] 82.4% | [6] 103% | [7] 80.1% | [8] 97.7% | [9] 94.5% | [10] 100% | [11] 92% | [12] 71.2% | [13] 102% | [14] 84.3% | [15] 94.2% | [16] 97.1% | [17] 96.3% | [18] 93.8% | [19] 99.9% | [20] 87.8%

CN1CCCc2cc(/C=C3/SC(=S)N(CCc4ccc(O)cc4)C3=O)ccc21
inactive: [1] 94.1% | [2] 88.5% | [3] 95.1% | [4] 101% | [5] 95.1% | [6] 48.3% | [7] 43.8% | [8] 87.3% | [9] 87.6% | [10] 112% | [11] 85.9% | [12] 27.6% | [13] 96.6% | [14] 81.8% | [15] 94.6% | [16] 76.3% | [17] 99.7% | [18] 84.8% | [19] 93.2% | [20] 78.6%

Cc1nn(-c2ccccc2)c(N2CCCCC2)c1/C=N/NC(=O)Cn1c(=O)sc2ccccc21
inactive: [1] 82.6% | [2] 92.8% | [3] 76.3% | [4] 77.3% | [5] 81.5% | [6] 65.6% | [7] 64.9% | [8] 66% | [9] 97.2% | [10] 88.2% | [11] 95.8% | [12] 43.4% | [13] 101% | [14] 79% | [15] 89.9% | [16] 79.2% | [17] 56.7% | [18] 92.2% | [19] 95.2% | [20] 72.2%
